# Experimental data reported in PubChem BioAssay (NCATS).
# Records with an inconclusive call do not appear. Values without a mark were called inactive. Active and inactive are the calls of the source. Calls follow the shape of the full dose curve; tested in HEK293 reporter line.
# Experiment: qHTS for Inhibitors of the Functional Ribonucleoprotein Complex (vRNP) of Lassa (LASV) Arenavirus: LASV Primary Screen - GLuc reporter signal (AID 1347082); also: nearly all actives have a fitted effect of over 60% in size
# Conditions: LASV minigenome vRNP, Gaussia luciferase reporter; series mostly up to 57.5 µM; activity change, negative = inhibition: at the top concentration
# % is scaled to controls: 0 for no effect and ±100 for the full control effect.
Compound,"activity change, negative = inhibition",Potency
C#C[C@]1(O)CC[C@H]2[C@@H]3CCc4cc(OC)ccc4[C@H]3CC[C@@]21C,-18%,
Cc1c(Cn2ccnc2)c2ccccc2n1CCC(=O)O,5.82%,
CN1C[C@H](C(=O)N[C@]2(C)O[C@@]3(O)[C@@H]4CCCN4C(=O)[C@H](Cc4ccccc4)N3C2=O)C[C@@H]2c3cccc4[nH]cc(c34)C[C@H]21,,inactive
CCCN(CCC)C(=O)C(CCC(=O)O)NC(=O)c1ccccc1 (centres undefined),,inactive
Cc1cc2c(OCC(CNC(C)(C)C)OC(=O)c3ccccc3)cccc2[nH]1 (centres undefined),-2.7%,
COc1ccc2cc1Oc1ccc(cc1)C[C@H]1c3c(cc4c(c3Oc3cc5c(cc3OC)CCN(C)[C@@H]5C2)OCO4)CCN1C,-14.8%,
CC(=O)Oc1ccc(C(c2ccc(OC(C)=O)cc2)c2ccccn2)cc1,-0.125%,
CC(=O)OCC(=O)Nc1cc(C#N)cc(NC(=O)COC(C)=O)c1Cl,2.19%,
O=C1c2ccccc2C(=O)C1c1ccc(Br)cc1,-8.91%,
Oc1c(Cl)cc(Cl)c2cccnc12,,inactive
COC(=O)C1=C(C)NC(COC(N)=O)=C(C(=O)OC(C)C)C1c1cccc(Cl)c1Cl (centres undefined),-21%,
COc1ccc(-n2nc(CCC(=O)N(C)O)cc2-c2ccc(Cl)cc2)cc1,-4.71%,
CCCCN(CCN(CCCC)C(=O)N1CCOCC1)C(=O)N1CCOCC1,-11%,
NS(=O)(=O)c1cc2c(cc1Cl)NCNS2(=O)=O,,inactive
Cc1sccc1Br,5.66%,
O=Cc1ccccc1C=O,-15.3%,
C=CC[N+]1([C@H]2C[C@H]3[C@@H]4CC[C@H]5C[C@H](OC(C)=O)[C@@H](N6CCCCC6)C[C@]5(C)[C@H]4CC[C@]3(C)[C@H]2OC(=O)CC)CCCCC1,6.58%,
O=C(CCCCCCCCC#CI)Oc1ccccc1,-7.24%,
CN1CCCN=C1COC(=O)C(O)(c1ccccc1)C1CCCCC1 (centres undefined),3.14%,
CN(C)[C@@H](CCOc1cccc2ccccc12)c1ccccc1,,inactive

Compound,"activity change, negative = inhibition",Potency
CCC(=O)O[C@]1(C(=O)SCF)[C@H](C)C[C@H]2[C@@H]3C[C@H](F)C4=CC(=O)C=C[C@]4(C)[C@@]3(F)[C@@H](O)C[C@@]21C,,inactive
COc1ccc(-c2cc(C(F)F)nn2-c2ccc(S(N)(=O)=O)cc2)cc1F,9.15%,
O=S1(=O)c2cccc3cccc(c23)N1CCCN1CCN(c2ccc(F)cc2)CC1,-6.47%,
O=C1CC2(CCCC2)CC(=O)N1CCCCN1CCN(c2ncccn2)CC1,,inactive
CC1=C(C)C(=O)C(CCCCC#CCCCC#CCO)=C(C)C1=O,-14.4%,
CC1CCc2cc(F)cc3c(=O)c(C(=O)O)cn1c23 (centres undefined),8.69%,
OCC(O)CN1CCN(c2ccccc2)CC1 (centres undefined),-4.31%,
CNC(=O)CN(CCN(CCN(CC(=O)[O-])CC(=O)NC)CC(=O)[O-])CC(=O)[O-].O.[Gd+3],3.21%,
O=c1[nH]c2ccccc2c(=O)n1CCCl,-12.4%,
COC(=O)C1=C(C)NC(C)=C(C(=O)O[C@@H]2CCCN(Cc3ccccc3)C2)[C@@H]1c1cccc([N+](=O)[O-])c1,-17.1%,
COc1ccc(CN(CCN(C)C)c2ccccn2)cc1,,inactive
O=C(Nc1ccc([N+](=O)[O-])cc1)Nc1ccc([N+](=O)[O-])cc1,-0.948%,
OCC(CO)N[C@H]1C[C@](O)(CO)[C@@H](O)[C@H](O)[C@H]1O,-1.84%,
CN(C)CCN(Cc1ccccc1)c1ccccn1,-15.2%,
Oc1c(I)cc(Cl)c2cccnc12,-3.85%,
CCN1CCN(c2cc(-c3ccc(F)cc3)c3c(n2)CCCCCC3)CC1,6.07% [at 24.7 µM],
NS(=O)(=O)c1cc2c(cc1Cl)NC(CSCc1ccccc1)=NS2(=O)=O,7.52%,
Cc1cc(O)c(C)c(C)c1O,-12.5%,
CC(C)CCCC(C)N (centres undefined),1.17%,
